According to PubChem BioAssay AID1745857 (National Center for Advancing Translational Sciences (NCATS), 2022):
Out of some 120,000 compounds screened, about 370 (0.31%) were called active. Another 4% or so got no clear call; they are omitted. This is one part of a sample in which actives are shown more often than they occur. The call rests on the fitted dose curve.

Assay: Primary qHTS Assay for Foot and Mouth Disease Virus Antivirals against NCGC Sytravon and CBC Compound Libraries: Renilla Luciferase Signal; further: nearly all actives have a fitted effect of over 55% in size
Conditions: FMDV replicon cells; series mostly up to 57.5 µM; activity change, negative = inhibition: at the top concentration
On the % scale 0 is the no-effect control and ±100 the full control effect; potency means the concentration at half of the fitted maximal effect.

| Structure (SMILES) | activity change, negative = inhibition | Potency |
| --- | --- | --- |
| Cc1csc(/C(C#N)=C\NC2CC(C)(C)NC(C)(C)C2)n1 | -1.6% (inactive) |  |
| COc1ccc(OC)c(C2c3c(n[nH]c3C)Nc3[nH]c(=O)[nH]c(=O)c32)c1 (configuration not stated) | 11.2% (inactive) |  |
| Cc1nc(-c2ccc(F)cc2)sc1C(=O)N[C@H](C(=O)O)C(C)C | 23.8% (inactive) |  |
| CCc1ccc(/C=C/C(=O)c2cc3ccccc3oc2=O)cc1 | 47.5% (inactive) |  |
| CCOC(=O)c1c(S(=O)(=O)Nc2cc(Cl)c(OC)cc2OC)c(C)n(C)c1C | 40.2% (inactive) |  |
| Cc1cnc(NC(=O)c2nc(C)n(-c3ccc(F)cc3)n2)s1 | 0.0004% (inactive) |  |
| CC(C)Cn1c(=O)c2ccccc2n2c(SCC(=O)Nc3ccc(F)cc3F)nnc12 | -5.31% (inactive) |  |
| Cc1[nH]c2ccccc2c1C(C(=O)O)N1CCN(Cc2ccccn2)CC1 (configuration not stated) | -14.3% (inactive) |  |
| O=C(Nc1ccc2oc(-c3cccc(Br)c3)nc2c1)c1cccs1 | -3.52% (inactive) |  |
| COC(=O)c1cc(NC(=O)CSc2nnc(Cc3ccc(OC)cc3)n2C)ccc1Cl | 5.38% (inactive) |  |
| COc1ccc(-n2nnc(-c3nsc(NC(=O)c4ccc(C)c(C)c4)n3)c2C)cc1Cl | 20.9% (inactive) |  |
| COc1ccc(CNc2oc(-c3ccc(C)cc3)nc2C#N)cc1 | 0% (inactive) |  |
| CCCN(CC(=O)Nc1cccc(C(=O)NC2CC2)c1)Cc1nnc(-c2cccs2)o1 | 69.5% (inactive) |  |
| CCOC(=O)C1=C(CNCc2ccc(C)cc2)NC(=O)NC1c1ccc(Cl)cc1 (configuration not stated) | -10.7% (inactive) |  |
| CCCCCCCCc1ccc(-c2ccc(CC)cc2)nc1 | -6.84% [at 1.06 µM] (inactive) |  |
| COc1ccc(NC(=O)COC(=O)c2nn(C)c(=O)c3ccccc23)cc1Cl | -4.42% (inactive) |  |
| N#Cc1ccc(-c2ccc(OCc3ccccc3C#N)cc2)cc1 | 16.3% (inactive) |  |
| COC(=O)C(N)Cc1ccc2ccccc2c1 (configuration not stated) | -8.69% [at 1.06 µM] (inactive) |  |
| Cc1cccc(CN2CCN(Cc3cc(=O)oc4c(C)c(O)ccc34)CC2)c1 |  | 20 µM (active) |

| Structure (SMILES) | activity change, negative = inhibition | Potency |
| --- | --- | --- |
| C#CC[N+]1(C)C(C)CCCC1C (configuration not stated) | -0.993% (inactive) |  |
| COc1ccc2cc(CNC(=O)c3nccnc3N)ccc2c1 |  | 22.4 µM (active) |
| CN(C)CCNC(C(=O)O)c1c[nH]c2cc(F)ccc12 (configuration not stated) | 3.52% (inactive) |  |
| CCOc1ccc(-c2noc(-c3nnn(-c4ccc(C(C)C)cc4)c3N)n2)cc1 | 13.1% (inactive) |  |
| Cc1nn(Cc2ccc(F)cc2)c(C)c1NC(=O)c1cc(CC(C)C)on1 |  | 25.1 µM (active) |
| CCC(Nc1ccc2oc(C)nc2c1)C(=O)Nc1ccc(F)cc1 (configuration not stated) | 39.3% (inactive) |  |
| O=C(COc1ccc2c(c1)CCC2)OCC(=O)c1ccc2c(c1)OCCO2 | 5.29% (inactive) |  |
| O=C(O)c1ccc2c(c1)N(Cc1ccc(F)cc1)C(=O)c1ccccc1S2=O (configuration not stated) |  | 8.91 µM (active) |
| Cc1cccc(NC(=O)CSc2ncnc3ccccc23)c1 | -11.7% (inactive) |  |
| CCCNC(=O)c1ccc(NC(=O)CCc2ccccc2)cc1 | -4.2% (inactive) |  |
| COc1ccc(OC)c(CCNC(=O)CSCc2cnn(-c3ccccc3)c2-n2cccc2)c1 | -0.795% (inactive) |  |
| COC(=O)c1ccc(C2C(c3ccccc3)=C(O)C(=O)N2c2ccc(Cl)cc2)cc1 (configuration not stated) | 16.2% (inactive) |  |
| Cc1[nH]n(-c2nc(-c3ccccc3)cs2)c(=O)c1CC(=O)Nc1cccc(Cl)c1 | -4.92% (inactive) |  |
| CSCCCNC(=S)NNC(N)=O | 8.02% (inactive) |  |
| O=C(NCc1cccs1)C1CCN(c2nccn3nc(-c4ccccc4)cc23)CC1 | 11.8% (inactive) |  |
| CCc1cccc(-n2nnc(-c3nsc(NC(=O)c4ccc(C)cc4)n3)c2C)c1 | -4.67% (inactive) |  |
| COc1ccc(Cl)cc1NC(=O)COC(=O)c1nn(C)c(=O)c2ccccc12 | -3.84% (inactive) |  |
| COc1cc(C(=O)Oc2c(C)cccc2C)cc(Cl)c1OC(C)C | -5.15% [at 1.06 µM] (inactive) |  |
